# Assay outcomes as filed in PubChem BioAssay.
# An excerpt weighted towards active compounds, which were near 6.9% of everything screened.
# JMJD2A Tudor: inhibitors of human JMJD2A Tudor domain. O75164. AlphaScreen JMJD2A-Tudor / H3K4me3 peptide binding. Potency, µM (series often up to 114 µM), inactives show top-dose activity change, negative = inhibition, most hits filed as inhibitors. actives 4.4% (n = 390,000); also: % is scaled to controls: 0 for no effect and ±100 for the full control effect; nearly all actives have a fitted effect of over 50% in size
# VDR inhibitor: inhibitors of human vitamin D receptor. P11473. Potency, µM, inactives show max response, negative = inhibition, hits mostly inhibitors. AID 504847. VDR-SRC2-3 peptide fluorescence polarization, 2 h. actives 0.93% (n = 400,000); also: % is scaled to controls: 0 for no effect and ±100 for the full control effect
# Target sequence (P11473 whole entry, looked up): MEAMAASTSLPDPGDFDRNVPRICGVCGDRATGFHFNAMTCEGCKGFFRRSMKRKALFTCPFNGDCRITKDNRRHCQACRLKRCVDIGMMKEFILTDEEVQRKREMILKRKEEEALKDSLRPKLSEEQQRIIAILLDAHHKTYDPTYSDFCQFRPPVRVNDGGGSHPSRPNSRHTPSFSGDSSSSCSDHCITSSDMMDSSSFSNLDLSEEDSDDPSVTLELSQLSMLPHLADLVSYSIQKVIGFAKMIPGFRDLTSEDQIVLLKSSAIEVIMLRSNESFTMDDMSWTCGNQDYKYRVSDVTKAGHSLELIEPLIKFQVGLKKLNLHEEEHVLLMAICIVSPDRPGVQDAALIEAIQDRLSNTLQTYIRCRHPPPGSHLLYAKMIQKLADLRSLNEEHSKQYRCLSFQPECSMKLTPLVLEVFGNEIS
#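 Fluorescence polarization assay measuring small-molecule disruption of VDR binding to the coregulator peptide SRC2-3. Compounds were pin-transferred (23 nl) into the reagent mix and incubated 2 h at room temperature before reading.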
# BAZ2B inh: BAZ2B (human) inhibition; AlphaScreen BAZ2B-H3K14Ac peptide displacement; Q9UIF8; Potency, µM (series often up to 114 µM), for inactives: at the highest dose activity change, negative = inhibition, usual class: inhibitors; actives 4.4% (n = 360,000); also: % is scaled to controls: 0 for no effect and ±100 for the full control effect; nearly all actives have a fitted effect of over 60% in size
#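 AlphaScreen displacement: compounds (up to 110uM) incubated 30 min at room temperature with a preformed 50 nM BAZ2B/50 nM biotinylated H3K14Ac peptide complex in PBS pH 7.4 with Tween-20. Donor and acceptor beads at 10 ug/mL final added, 20 min light-protected before reading.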
# HP1b binding inh: inhibitors of HP1-beta chromodomain binding to methylated histone tails; P83916; actives 0.56% (n = 390,000); AlphaScreen HP1-beta / biotin-H3K9me3 peptide binding; AID 540317; Potency, µM (titrated, usually from 114 µM), inactives show top-dose activity change, negative = inhibition, actives largely listed as inhibitors; also: nearly all actives have a fitted effect of over 70% in size
# Target sequence (P83916 whole entry, looked up): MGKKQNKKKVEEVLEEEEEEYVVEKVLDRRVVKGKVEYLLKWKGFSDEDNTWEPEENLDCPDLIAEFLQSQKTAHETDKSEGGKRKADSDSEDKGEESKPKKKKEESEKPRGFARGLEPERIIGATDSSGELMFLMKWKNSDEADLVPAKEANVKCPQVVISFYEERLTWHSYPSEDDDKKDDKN
#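 HP1-beta protein (50 nM final) preincubated 30 min at room temperature with biotinylated H3(1-18)K9me3 peptide (50 nM) in PBS pH 7.4, 0.01% Tween-20, then compound added for 30 min. AlphaScreen streptavidin donor/nickel chelate acceptor beads (10 ug/mL final), 30 min dark, luminescence read.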
# PLK1 PBD block: inhibitors of human PLK1 polo-box domain binding. P53350. Plk1 PBD binding of FITC phosphopeptide, fluorescence polarization. Potency, µM, for the others: max response, negative = inhibition, usual class: inhibitors. actives 2.8% (n = 360,000). AID 720504; also: series mostly up to about 57 µM; % is scaled to controls: 0 for no effect and ±100 for the full control effect; nearly all actives have a fitted effect of over 65% in size
# L3MBTL1 inh: L3MBTL1 (human) inhibition; AlphaScreen L3MBTL1–H3K9me1 peptide binding; AID 485360; actives 0.66% (n = 230,000); Potency, µM (titrated, usually from 57.1 µM), for inactives: top-dose activity, negative = inhibition, most hits filed as inhibitors; Q9Y468; also: % is scaled to controls: 0 for no effect and ±100 for the full control effect; nearly all actives have a fitted effect of over 60% in size
#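 L3MBTL1 50 nM + b-AHA-H3(1-15)K9me1 75 nM, 30 min RT; compound added, 30 min RT; streptavidin donor/Ni-chelate acceptor beads 10 ug/mL each final, 30 min RT dark; AlphaScreen read.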
# Numbers without * were called inactive; u = inconclusive; x = no result given; [ ] = dose if it differs, or a comment. Calls follow the shape of the dose curve; as a rule, active = well fitted curve in the direction sought with a large enough effect; inconclusive = small, poorly fitted or top-dose-only effect, or another doubt; inactive = no such curve, though single readings can be large; an effect the other way counts as inactive or inconclusive. Potency is read from the fitted curve at half-maximal effect.
SMILES,JMJD2A Tudor,VDR inhibitor,BAZ2B inh,HP1b binding inh,PLK1 PBD block,L3MBTL1 inh
COc1ccc(/C=C(\C#N)C(=O)OCC(=O)NCc2ccccc2)cc1,-6.3%,0.9%,1.2%,18.2%,-5.2%,6.6%
CCOC(=O)CC1(NC(=O)C2CCC(=O)N(Cc3ccccc3F)C2)CCCCC1 (stereo not drawn),u,u,1.4%,17.7%,26.7µM*,x
Cc1ccc(-c2cc(C(=O)N3CCN(c4ccccc4)CC3)c3ccccc3n2)cc1C,u,8.7%,-4.7%,47.2%,x,x
COC(=O)c1ccc(NC(=O)CC2C(=O)N(c3ccc(F)cc3)C(=O)N2Cc2ccc(OC)cc2)cc1 (stereo not drawn),-3.8%,11.0%,-17.5%,43.8%,x,x
Cc1ccc(NC(=O)C2(C)CCN2C(=O)CC(c2ccccc2)c2ccccc2)cc1 (stereo not drawn),x,x,x,x,-4.9%,x
Cc1nonc1C(=O)N/N=C/c1ccccc1,-18.8%[11.4 µM],-8.5%,3.8%,-18.1%,23.8µM*,-1.9%
CC(=O)Nc1ccc(SCCCC(=O)c2ccccc2)cc1,-18.7%,-18.9%,-20.3%,24.5%,13.4µM*,x
COc1ccccc1Nc1ccc(N)cc1,50.1µM*,-3.1%,28.2µM*,u,-21.2%,u
O=C1Nc2ccc(S(=O)(=O)N(CCO)CCO)c3cccc1c23,u,-29.5%,-14.4%,-9.9%,21.2µM*,-1.1%
CC1=NN(c2ccc(C(=O)O)cc2)C(=O)/C1=C\c1ccc(OC(=O)c2cccs2)cc1,-6.0%[11.4 µM],u,u,-7.9%,0.752µM*,u
Cc1cc(C)c(NC(=O)C(C)n2c(=O)c(C(F)(F)F)nc3ccccc32)c(C)c1 (stereo not drawn),-12.0%,-2.8%,-1.8%,15.9%,x,x
CCn1c(COc2ccc(=O)n(-c3ccccc3)n2)n[nH]c1=S,20µM*,-11.1%,-2.0%,40.1%,-12.4%,1.8%
Cc1c(C)n2c(SCC(=O)N3CCOCC3)nnc2[nH]c1=O,31.6µM*,-7.2%,-6.4%,26.8%,0.7%,0.6%
O=C(CSc1ncn[nH]1)c1ccccc1,25.1µM*,u,u,-70.3%,23.8µM*,-4.0%
CC1=C(C(=O)NCc2ccccc2C)C2(CCCCCC2)OC1=O,-36.0%,-2.0%,4.3%,-21.8%,x,x
CCC(C(=O)NCCCN1CCOCC1)n1c2ccccc2c2nc(=O)cc(C)n21 (stereo not drawn),-15.3%,-10.4%,-4.0%,33.3%,-5.1%,x
N#Cc1cccc(NC(=O)C2CCN(c3nc(-c4ccc(Cl)cc4)no3)CC2)c1,2.6%,7.2%,5.7%,31.1%[57 µM],x,x
COc1ccccc1NC(=O)c1ccccc1S(=O)(=O)c1ccc([N+](=O)[O-])cc1,-20.8%,-1.4%,-33.4%,-21.8%,-7.7%,x
CCOC(=O)c1ccc(NC(=O)Cn2c(-c3nonc3N)nc3ccccc32)cc1,u,u,-15.8%,u,21.2µM*,4.4%
CNCCCC1Sc2ccccc2Oc2ccccc21 (stereo not drawn),8.91µM*,-8.7%,u,-34.2%,-9.2%,-24.7%
CC1=C(/C=C/C(=C/C=C/C(C)=C/C(=O)O)c2ccc(C)cc2)C(C)(C)CCC1,x,22.4µM*,x,x,x,x
O=C(CCSc1nnc2ccccn12)Nc1ccc(F)cc1,-8.2%,8.6%,1.5%,30.7%,-0.6%,-1.5%
CCC(=O)N(Cc1cc(=O)[nH]c2ccccc12)c1cccc(C)c1,79.4µM*,-3.8%,-5.4%,2.3%,-0.8%,-2.7%
CCCC(=O)N(Cc1cc(=O)[nH]c2ccccc12)c1ccc(C)cc1C,-16.7%,-3.1%,2.9%,4.9%,-6.7%,x
CC1CCC(NC(=O)CCCn2sc3ccccc3c2=O)CC1 (stereo not drawn),u,u,-16.0%,9.6%,26.7µM*,x
SMILES,JMJD2A Tudor,VDR inhibitor,BAZ2B inh,HP1b binding inh,PLK1 PBD block,L3MBTL1 inh
CC(=NNC(=O)c1cccc(S(=O)(=O)N2CCCC2)c1)c1ccccc1,1.5%,4.7%,x,29.8%,-0.5%,-5.1%
CCN(CC)S(=O)(=O)c1ccc(/C=C/C(=O)OCC(=O)NCc2ccco2)cc1,31.6µM*,-6.8%,x,u,-15.5%,u
CCN(CC(=O)Nc1ccccc1OC)C(=O)c1ccc(NS(=O)(=O)c2ccc(C(C)=O)cc2)cc1,-0.7%,21.7%,-15.6%,34.1%[57 µM],u,x
COc1ccccc1Nc1ncccc1[N+](=O)[O-],44.7µM*,-5.3%,31.6µM*,u,-18.3%,u
CCn1cnc2c(Nc3cc(F)cc(F)c3)nc(C(=O)COc3c(F)c(F)cc(F)c3F)nc21,-16.4%,x,x,x,x,x
O=C(CCCOc1ccc(Cl)cc1Cl)N/N=C/c1cccc([N+](=O)[O-])c1,u,-0.5%,-31.3%,-10.9%,26.7µM*,0.5%
COc1ccc(-n2c(=O)c(CCc3ccccc3)nc3cnc(OC)nc32)cc1,x,-1.3%,x,x,x,x
C=CCn1c(SCC(=O)Nc2nc(C)cs2)nnc1C(C)NC(=O)c1ccccc1Cl (stereo not drawn),89.1µM*,5.5%,-5.6%,18.9%,-9.3%,-2.9%
COC(=O)Cc1cc(=O)[nH]c(Nc2nc3ccccc3o2)n1,-8.9%,11.8%,9.3%,28.0%,-4.6%,9.9%
COc1ccc(C2=NN(S(C)(=O)=O)C(c3cccs3)C2)cc1 (stereo not drawn),-15.1%,-1.1%,-19.5%,26.3%,-7.1%,13.4%
Cc1ccc(CNc2nc3ccccc3n2C)cc1,-14.3%,0.3%,-2.6%,34.2%,-1.1%,1.8%
Cc1nc2ccc(NC(=O)c3cc(Cl)ccn3)cc2s1,-33.8%,21.7%,79.4µM*,18.9%,-10.4%,x
Fc1ccc(-n2ncc3c(NCCCc4ccccc4)ncnc32)cc1,-5.5%,7.1%,0.4%,31.1%,x,x
CC(=O)Nc1ccc(NS(=O)(=O)c2c(Cl)cccc2Cl)cc1,-15.4%[11.4 µM],-25.7%,-14.7%,15.9%,26.7µM*,x
Cc1ccc(NC(=O)CSc2nccn(-c3ccc4c(c3)OCCO4)c2=O)cc1,-26.2%,-14.8%,-19.4%,13.8%,-29.7%,1.8%
COc1ccc2c(c1OC)C(=O)N1N=C(c3ccc(F)cc3)CC21 (stereo not drawn),u,u,-23.6%,27.0%,11.9µM*,-3.6%
CCc1cc2c(SCC(=O)NC3CCCC3)ncnc2s1,x,x,x,x,-1.8%,x
Cc1cccc(OCC(=O)N2CCN(C(=O)COc3ccc(Cl)cc3)CC2)c1,-11.6%,-12.0%,-2.5%,2.3%,0.3%,x
CN1c2ccsc2/C(=N/Nc2ccc(F)cc2)CS1(=O)=O,25.1µM*,-7.7%,u,u,26.7µM*,-18.3%
COc1cc(C(=O)Nc2cc(-c3ccccc3)[nH]n2)cc(OC)c1OC,-34.8%,-1.7%,u,26.4%,-1.8%,-4.9%
O=C(CNc1ccc(F)cc1)N/N=C/c1c(O)ccc2ccccc12,-16.0%,2.1%,-11.3%,24.7%,8.8%,x
COc1ccc(-c2cc(-c3ccco3)[nH]c(=O)c2C#N)cc1OC,u,-12.7%,56.2µM*,11.8%,u,u
